Compound activity as filed in PubChem.
Arbovirus anti = blocks arbovirus infection. arbovirus infection cell-based antiviral screen. inhibition, % at 10 µM. 0.37% of 200,000 active; in the data active = inhibition above about 30%
Efa HMGR inh = inhibitors of class II HMG-CoA reductase from Enterococcus faecalis. purified E. faecalis HMGR, NADPH absorbance 340 nm kinetic. inhibition, % at 10 µM. 0.41% of 190,000 active. AID 1066;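 active = inhibition above a set limit, the median over all tested compounds plus 3 SD, cut at about 9.5% in these data; inconclusive = no clear call, values can overlap the other calls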;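 also: enzyme runs in reverse so mevalonate oxidation gives rising NADPH absorbance; 0% = complete reaction with DMSO and 100% = background rate lacking mevalonate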
HSV replic up = increases HSV replication in cells; HSV replication augmentation in cells, fold increase; maximum fold increase; 0.005% of 220,000 active; AID 1956; in the data active = maximum fold increase above about 1.5; inconclusive = no clear call, values can overlap the other calls; tested in PC3 cells
m-calpain inh = calpain II (pig) inhibition. purified calpain II, fluorogenic peptide substrate, 30 min. AID 1236. 0.37% of 220,000 active. inhibition, % at 16 µM;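 active = inhibition above about 50%, limit read from the data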
ROMK primary = modulates human ROMK potassium channel activity | Tet-inducible ROMK, thallium flux fluorescence; actives lie on both sides | B-score at 10 µM | 2% of 130,000 active | AID 1918;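 active = signal ratio slope over the read window, or its plate-corrected B-score, at least 3 SD from the plate mean, either direction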;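 also: B-score of the F/F0 ratio slope over 7 to 12 s after thallium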
Target sequence (P48048 whole entry, looked up): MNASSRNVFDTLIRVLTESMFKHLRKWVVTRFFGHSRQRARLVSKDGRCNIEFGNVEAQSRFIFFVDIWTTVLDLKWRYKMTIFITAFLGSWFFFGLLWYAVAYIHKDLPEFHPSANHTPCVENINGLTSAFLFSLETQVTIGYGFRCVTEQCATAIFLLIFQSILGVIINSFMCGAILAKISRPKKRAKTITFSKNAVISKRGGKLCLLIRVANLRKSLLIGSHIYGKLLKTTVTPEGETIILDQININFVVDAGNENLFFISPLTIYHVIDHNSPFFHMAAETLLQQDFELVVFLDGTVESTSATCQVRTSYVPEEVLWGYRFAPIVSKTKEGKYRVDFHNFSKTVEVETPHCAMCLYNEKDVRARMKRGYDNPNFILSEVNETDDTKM
ROMK hit retest = human ROMK channel modulation, retest confirmation; normalized thallium flux (F/F0 slope) at 10 µM; AID 1917; 54% of 3,000 active; ROMK thallium flux, fluorescence ratio; hits give low values; shares compounds with ROMK primary;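 active = Flux at 10 µM at least 3 SD below or above vehicle control mean in one or both replicates; inconclusive = no clear call, values can overlap the other calls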
The depositor's hits bear a star; i = inactive; ? = inconclusive; · = no result given. Only some compounds are listed: those with a hit (about 2.1% of all), similar ones and a draw of the others.

SMILES	Arbovirus anti	Efa HMGR inh	HSV replic up	m-calpain inh	ROMK primary	ROMK hit retest
O=C(O)c1ccc(-c2nc(-c3ccc(Cl)cc3Cl)cs2)cc1	13	2	i	-12	0.59	·
O=c1oc(/C=C/c2ccccc2)nc2sc3c(c12)CCC3	66*	-4	i	-34	-3.7*	0.045*
COc1ccccc1NC(=O)c1ccc(NC(=O)CSc2ncn[nH]2)cc1	24	-3	i	-4	-0.44	·
O=C(CC12CC3CC(CC(C3)C1)C2)NC(=S)Nc1ccc(CN2CCOCC2)cc1	0	-4	i	-4	0.32	·
O=C(NCc1cccs1)C1CCN(c2ccc(S(=O)(=O)N3CCOCC3)cc2Cl)CC1	-18	2	i	34	2.9*	0.081
C=CCNCCCCOc1ccccc1-c1ccccc1	-16	2	i	9	-3*	0.062*
N#CCc1cc2ccc3cccc4ccc(c1)c2c34	·	·	i	-201	0.45	·
COc1ccc(C)cc1NC(=O)c1ccc([N+](=O)[O-])cc1[N+](=O)[O-]	-1	5	i	-28	0.55	·
CC(C)(C)C1CCc2c(sc(NC(=O)C3CC=CCC3C(=O)O)c2C#N)C1 (configuration not stated)	36*	1	i	23	-3.5*	?
Cc1cc(C(C)(C)C)cc(C)c1Cn1c2[n+](c3ccc(C(F)(F)F)cc31)CCCCC2	-11	2	i	-25	-4.9*	0.048*
CC(C)(C)n1ncc2c(=O)n(CC(=O)NCc3ccc(F)cc3)cnc21	-6	-5	i	-5	3.9*	0.084
Cc1ccc(NC(=O)c2ccccc2NS(=O)(=O)c2ccc(Cl)s2)cc1S(=O)(=O)N1CCOCC1	-15	-2	·	-7	-3.1*	·
Clc1ccc(-c2nnc(CSc3nnc(-c4cccs4)n3Cc3ccccc3)o2)cc1	3	4	i	21	-2.1	0.072
CC(=O)OC1CCC2C3CCC4=CC(=O)CCC4(C)C3CCC2(C)[C@]1(C)O (some centres not stated)	·	·	i	·	·	·
CCOC(=O)c1sc(NC(=O)CSc2n[nH]c(-c3ccccc3)n2)c(C#N)c1C	-41	1	·	-138	·	0.059*
c1ccc(-c2nc(N3CCCCCC3)c3ccccc3n2)nc1	-24	1	i	-5	-2.7*	0.059*
COc1ccc(S(=O)(=O)N2CCCCC2)cc1C(C)C	8	-4	i	34	·	0.053*
Cc1c(CCOC(=O)CC23CC4CC(CC(C4)C2)C3)sc[n+]1CC(=O)c1ccccc1	-30	-7	i	12	-6.1*	0.047*
O=C(COC(=O)c1ccccc1Br)NCCC1=CCCCC1	3	-2	i	6	0.015	·
CCCOC(=O)c1cc(-c2ccc(C=O)o2)ccc1Cl	-4	2	i	3	·	0.1*
Cc1cc2cc(CN(Cc3nnnn3C3CCCCC3)CC3CCCO3)c(=O)[nH]c2cc1C (configuration not stated)	-11	-3	i	-3	-5.7*	?
O=C(CSc1nc(-c2ccccc2)nc2c1Cc1ccccc1O2)Nc1ccccc1	-1	0	·	-18	·	·
CCNC(=O)n1cc(-n2cncn2)c(-c2ccc(Cl)cc2)n1	1	-5	i	-20	-0.06	·
Cc1ccc(NC(=O)CCN2CCN(C/C=C/c3ccccc3)CC2)cc1C	1	2	·	-11	-3.1*	0.048*
Cc1cc(NC(=O)Nc2ccccc2F)ccc1Br	6	0	i	-18	-2.5	·
SMILES	Arbovirus anti	Efa HMGR inh	HSV replic up	m-calpain inh	ROMK primary	ROMK hit retest
OC(CNC1Cc2ccccc2C1)COc1ccc(Cl)cc1 (configuration not stated)	·	·	i	10	-5.3*	0.049*
O=P(c1ccccc1)(c1ccccc1)c1nc(-c2ccccc2)oc1NCc1ccccc1	0	-4	i	22	-1.9*	0.078
O=C(c1cccc2ccccc12)N1CCN(CC2CC=CCC2)CC1 (configuration not stated)	-4	0	i	5	-2.6*	0.059*
O=C(O)CCC(=O)N1N=C(c2ccccc2)CC1c1cccs1 (configuration not stated)	·	·	i	11	0.92	·
CCN(C(=O)CSc1nc2ccccc2c(=O)n1-c1ccc(C)cc1)C1CCS(=O)(=O)C1 (configuration not stated)	-2	-1	i	12	1.1	·
CC(=O)Nc1ccc(O)c(-c2nc3ccccc3s2)c1	3	-6	i	i	0.097	·
Cc1cc(C)cc(NC(=O)COC(=O)CN=C2NS(=O)(=O)c3ccccc32)c1	-5	-1	i	-19	0.61	·
Cn1cnnc1SCCCN1C(=O)c2cccc3cccc(c23)C1=O	-5	-2	i	-20	0.071	·
O=C(Cc1ccccc1F)NCC1(N2CCOCC2)CCCCC1	·	·	i	-8	·	·
CC(C)(C)c1ccc(/C=N/NC(=S)NCc2ccccc2)cc1	-8	0	i	-16	-0.46	·
COc1cccc(-c2nnc(NC(C)=O)o2)c1	4	·	i	-25	·	·
O=C(COC(=O)c1cc(-c2ccccn2)nc2ccccc12)Nc1ncc(C(F)(F)F)cc1Cl	·	·	i	17	·	·
C/C=C\C(=O)Nc1cccc(C2=NOC3(C2)C[C@H](C(N)=O)N(C(=O)Cc2ccc([N+](=O)[O-])cc2)C3)c1 (some centres not stated)	·	·	i	-15	·	·
CCC(NC(=O)NCc1ccc2c(c1)OCO2)(C(F)(F)F)C(F)(F)F	-7	-2	i	-12	1.5*	0.086
C=CCn1c(=S)[nH]c2ccccc2c1=O	-5	-2	?	4	0.0068	·
COc1cccc(C(=O)O/N=C(\C)c2cnccn2)c1	4	-7	i	-11	-3.6*	0.064*
Cc1ccc(-c2nn(-c3ccccc3)cc2CSC(=N)N)cc1	-32	1	i	7	·	0.052*
CCOc1cc(Br)c(C=O)cc1OCC	5	1	i	1	2.9*	0.1*
CCn1c(SCC(=O)N/N=C(/C)c2ccncc2)nc2ccccc21	·	·	i	10	·	·
CSc1cccc(NC(=S)Nc2cc(C)ccc2C)c1	·	·	i	-10	·	·
CSc1nc(C)c(CCOC(=O)c2ccccc2)c(=O)[nH]1	6	-1	i	-20	·	·
CC1(C)Cc2c(c(-c3ccco3)[nH]c(=O)c2C#N)CS1	9	0	?	-5	-3.7*	0.078
